Assay outcomes from PubChem.
PHOSPHO1 block: inhibitors of human PHOSPHO1 phosphatase. recombinant PHOSPHO1, absorbance phosphatase assay. hit rate 1.1% among 290,000. Q8TCT1. AID 1565. inhibition, % at 13.3 µM; in the data active = inhibition above about 60%
Target sequence (Q8TCT1 whole entry, looked up): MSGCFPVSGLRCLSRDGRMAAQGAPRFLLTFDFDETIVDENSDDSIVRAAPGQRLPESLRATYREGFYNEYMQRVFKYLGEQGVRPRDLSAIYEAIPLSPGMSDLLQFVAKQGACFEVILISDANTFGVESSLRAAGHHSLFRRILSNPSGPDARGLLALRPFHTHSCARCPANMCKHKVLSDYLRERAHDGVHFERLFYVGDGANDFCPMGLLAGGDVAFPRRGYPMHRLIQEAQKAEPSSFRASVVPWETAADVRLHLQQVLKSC
NRP1-CendR mod: modulators of CendR peptide binding to human neuropilin-1; AID 602438; hit rate 0.85% among 360,000; inhibition, % at 25 µM; FAM-RPARPAR peptide binding to NRP-1, fluorescence polarization; O14786;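 active = inhibition or corrected inhibition above about 18%, plus a signal ratio from 0.5 to 1.5, limit read from the data, passing the limit was not always enough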
Rpn11 inh: inhibitors of human proteasome Rpn11. human 26S proteasome, Ub4-pepOG fluorescence polarization; 20S core pre-blocked with epoxomicin. inhibition, % at 20 µM. hit rate 0.59% among 360,000;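 active = inhibition at 20 µM, scaled to each plate's controls, above about 33%, limit read from the data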
CTSL1 counter: counter-screen for PFM18AAP inhibitors: inhibitors of F. hepatica cathepsin L1 | recombinant F. hepatica cathepsin L1, Z-Leu-Arg-MCA fluorescence | hit rate 0.49% among 300,000 | inhibition, % at 5.96 µM;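 active = inhibition above the mean of all tested compounds plus 3 SD, set per screening campaign, cut at about 17% in these data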;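 note: 0% = plate median of test compound wells and 100% = 1 µM Z-Phe-Ala-diazomethylketone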
HNF4A DNA FP: change in binding of human HNF4 alpha to DNA | P41235 | HNF4a-FITC DNA binding, fluorescence polarization, 1 h | activity change, % at 10 µM | hit rate 0.3% among 360,000 | AID 1224865; in the data active = activity change above about 30%, passing the limit was not always enough
TPT1 inh: blocks Candida albicans tRNA 2'-phosphotransferase; inhibition, % at 5 µM; hit rate 0.81% among 300,000; recombinant caTPT1, FP RNA substrate dephosphorylation; AID 1962;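 active = inhibition above the mean of all tested compounds plus 3 SD, set per screening campaign, cut at about 24% in these data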;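 note: plate controls were DMSO alone for no effect and ferristatin control at 100 nM for full effect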
Active calls of the source: *; x = not tested or not shown. Compounds with a hit are over-represented: about 3.3% of the library has one in this group of screens.

SMILES | PHOSPHO1 block | NRP1-CendR mod | Rpn11 inh | CTSL1 counter | HNF4A DNA FP | TPT1 inh
Nc1nnc(SCC(=O)Nc2cc(S(=O)(=O)N3CCOCC3)ccc2N2CCCC2)s1 | x | 9 | 14 | x | 1 | x
COc1cc(C(=O)NCCOc2cccc(C)c2)c(Br)c(OC)c1OC | -10 | -2 | -9 | -1 | 0 | -1
COC(=O)c1ccccc1NC(=O)NCc1cccnc1 | 10 | -4 | -5 | -2 | 2 | 1
COc1ccccc1Nc1nn2c(=O)c3ccc(C(=O)N4CCC(C)CC4)cc3nc2s1 | -26 | 25* | 3 | 1 | -1 | 2
CN(C)/C=C1/Sc2ccccc2C1=O | 32 | 8 | -10 | 5 | 2 | -5
COC(=O)CCN1CCN(S(=O)(=O)c2ccccc2Br)CC1 | 62* | -6 | -1 | 0 | -4 | 3
CCOc1ccccc1C=NN1CCCCCC1 | x | -7 | 4 | x | 3 | x
CCOC(=O)c1cccc(NC(=O)C(NS(=O)(=O)c2ccc3c(c2)CCN3C(C)=O)C(C)C)c1 (centres undefined) | 16 | 10 | -3 | -2 | -3 | -2
Cc1ccc(N2C(=O)[C@@H]3[C@H](C2=O)C2c4ccccc4C=CN2[C@@H]3C(=O)c2ccco2)cc1 (some centres undefined) | 74* | -8 | -4 | x | 4 | x
COc1ccccc1C1NC=C([N+](=O)[O-])C=C1[N+](=O)[O-] (centres undefined) | 0 | -4 | 3 | 3 | 3 | 19
COc1cc(O)c(C=NN2C(=O)CSC2=S)c(OC)c1 | x | -26 | 29 | x | 7 | x
COc1ccc(CCNC(=O)C(C)Sc2ccc(C)cc2)cc1OC (centres undefined) | -2 | -2 | -7 | 2 | 3 | -1
CCOC(=O)C1CCN(S(=O)(=O)c2cccc(-c3cn4cc(Cl)ccc4n3)c2)CC1 | 97* | -10 | 9 | -1 | 0 | -1
CCOC(=O)c1c(CN2CCCCC2)n(C)c2cc(Br)c(OC)cc12 | 64* | 10 | -1 | 1 | 1 | 1
Cc1ccc(C)c(OCC(=O)NCC(C)C)c1C | -6 | -16 | -1 | -7 | 0 | 3
CCCCC1CCC(C(=O)Nc2ccc(S(=O)(=O)Nc3nccs3)cc2)CC1 (centres undefined) | -2 | -4 | -7 | 2 | -4 | -4
CC(=O)n1cc(Nc2ccc([N+](=O)[O-])cc2)c2ccccc21 | 28 | -6 | 0 | 3 | 0 | -1
O=C(COc1ccc(S(=O)(=O)N2CCOCC2)cc1)N1CCN(c2ccccc2)CC1 | 68* | 6 | -3 | 4 | 3 | -2
CCCn1ncc(OC)c(Cl)c1=O | 3 | 22* | 1 | -2 | -8 | 1
Cn1c(SCc2nc3ccccc3[nH]2)nnc1-c1cccnc1 | 24 | -13 | 4 | -3 | 0 | 0
Cc1nc(NC(=O)c2ccccc2)sc1Cc1ccc2c(c1)OCO2 | -2 | -4 | -5 | 1 | -1 | -2
O=C1C(O)=C(O)C(=O)c2ccccc21 | x | 2 | -8 | 61* | -3 | -2
Cc1nc2nc(CCNS(=O)(=O)c3ccc(Cl)cc3)cn2nc1C | 27 | 5 | -4 | 30* | 1 | 1
CC#CCN(Cc1ccco1)C(=O)C1CCC(=O)N(Cc2ccccc2F)C1 (centres undefined) | 14 | 23* | 8 | 0 | 0 | -5
Cc1ccccc1-n1c(SCc2c(C)noc2C)nnc1-c1cccnc1 | 53 | 16 | -124 | -4 | -28 | -49
SMILES | PHOSPHO1 block | NRP1-CendR mod | Rpn11 inh | CTSL1 counter | HNF4A DNA FP | TPT1 inh
COc1ccc(/C=C(\NC(=O)c2ccccc2)C(=O)N/N=C/c2ccncc2)cc1 | 65* | -2 | -4 | 4 | 0 | 1
COc1ccc(/C=C(\NC(=O)c2ccccc2)C(=O)N/N=C/c2cccnc2)cc1 | 2 | 4 | -1 | 2 | 2 | 0
COc1cccc(NC(=O)CN(C)C(=O)CN2C(=O)NC(C)(c3ccc(C)cc3)C2=O)c1 (centres undefined) | x | 19* | 0 | x | 4 | x
CCC(=O)c1ccc(OCC(O)CNCCc2ccc(Cl)cc2)cc1 (centres undefined) | x | 1 | -2 | 2 | 1 | 4
c1coc(Cn2c(SCc3nc4ccccc4[nH]3)nnc2-c2cccs2)c1 | 92* | -15 | 6 | 2 | 0 | 0
OC(c1ccc2c(c1)OCO2)c1ncc(-c2cccc(C(F)(F)F)c2)[nH]1 (centres undefined) | x | 5 | 6 | x | 1 | x
FC(F)(F)c1ccc(Cl)c(NC2=NCCCCC2)c1 | 40 | 4 | -9 | -4 | 0 | -4
